# PubChem BioAssay (NCI)
# About 79,000 compounds went through this panel and 15% of them were active in at least one assay; those are over-represented in the sample as a whole. A number with no mark means an inactive call. Active and inactive are the calls of the source. Rule as the data show it: active = growth inhibition above about 70%; inactive = the rest.
# Columns and labels:
# [1] = NCI Yeast Anticancer Drug Screen. Data for the rad52 strain (AID 147);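 also: 0% = growth of vehicle-treated control cultures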; settings: S. cerevisiae rad52 mutant growth inhibition, active compounds read high
# Method in brief: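 Read-out: growth inhibition versus vehicle-treated controls. Cells were a DNA repair-deficient yeast strain treated with compounds.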
# [2] = NCI Yeast Anticancer Drug Screen. Data for the wt1 strain (AID 149);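 also: 0% = growth of vehicle-treated wt1 cultures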; settings: S. cerevisiae wt1 strain (SPY 50644) growth inhibition, active compounds read high
# Method in brief: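 Using yeast strain wt1, compound-induced growth inhibition was determined against vehicle-treated cultures.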
# [3] = NCI Yeast Anticancer Drug Screen. Data for the rad50EPP+ strain (AID 151);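 also: 0% = growth of vehicle-treated control cultures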; settings: S. cerevisiae rad50 mutant strain, active compounds read high
# Method in brief: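 Growth inhibition read against vehicle controls in rad50EPP+ yeast, a strain altered in DNA damage repair, after compound exposure.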
# [4] = NCI Yeast Anticancer Drug Screen. Data for the rad50 strain (AID 155);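 also: 0% = growth of vehicle-only cultures of the same strain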; settings: S. cerevisiae rad50 strain growth inhibition, active compounds read high
# Method in brief: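 Relative growth inhibition (compound vs vehicle) was measured in yeast with a defined repair-gene alteration.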
# [5] = NCI Yeast Anticancer Drug Screen. Data for the mec2-1 strain (AID 157); settings: S. cerevisiae mec2-1 strain, active compounds read high
# Method in brief: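 Yeast mec2-1 mutant treated with compound. Readout: growth inhibition vs vehicle controls.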
# [6] = NCI Yeast Anticancer Drug Screen. Data for the rad14 strain (AID 159);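 also: 0% = growth of vehicle-treated control cultures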; settings: S. cerevisiae rad14 strain growth inhibition, active compounds read high
# Method in brief: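 Screen for anticancer potential: a yeast strain altered in DNA damage repair is grown with compound, and reduced growth is quantified against vehicle controls.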
# [7] = NCI Yeast Anticancer Drug Screen. Data for the sgs1 mgt1 strain (AID 161);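 also: 0% = growth of cultures given vehicle only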; settings: S. cerevisiae sgs1 mgt1 strain, active compounds read high
# Method in brief: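 Test agents were incubated with a DNA-repair-mutant yeast strain. Growth was then read and compared against vehicle-treated controls.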
# [8] = NCI Yeast Anticancer Drug Screen. Data for the CLN2oe strain (AID 163);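 also: 0% = growth of vehicle-only control cultures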; settings: S. cerevisiae CLN2oe strain, active compounds read high
# Method in brief: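 Read-out: yeast growth inhibition, expressed relative to vehicle-only controls. The strain bears an engineered cell-cycle alteration.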
# [9] = NCI Yeast Anticancer Drug Screen. Data for the cln2 rad14 strain (AID 165);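 also: 0% = growth equal to vehicle treated cultures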; settings: S. cerevisiae cln2 rad14 strain, active compounds read high
# Method in brief: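 cln2 rad14 yeast strain; compound exposure; growth inhibition read vs vehicle controls.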
# [10] = NCI Yeast Anticancer Drug Screen. Data for the bub3 strain (AID 167); settings: S. cerevisiae bub3 mutant strain, active compounds read high
# Method in brief: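 Screening used yeast with an engineered genetic alteration affecting cell cycle control. Compound-exposed cultures were compared with vehicle cultures, and reduced growth was taken as inhibition.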
# [11] = NCI Yeast Anticancer Drug Screen. Data for the wt2 strain (AID 169);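 also: 0% = growth of vehicle-treated yeast cultures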; settings: S. cerevisiae wt2 strain growth inhibition, active compounds read high
# Method in brief: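 Read-out: growth inhibition versus vehicle-treated control cultures after compound exposure of the yeast strain.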
# [12] = NCI Yeast Anticancer Drug Screen. Data for the mlh1 strain (AID 171);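 also: 0% = growth of vehicle-treated control cultures of the same strain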; settings: S. cerevisiae mlh1 strain growth inhibition, active compounds read high
# Method in brief: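 Read-out: growth inhibition versus vehicle controls. Strain: engineered yeast with a defined DNA repair or cell cycle defect, compound-treated.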
# [13] = NCI Yeast Anticancer Drug Screen. Data for the sgs1 strain (AID 173);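 also: 0% = growth of vehicle-only control cultures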; settings: S. cerevisiae sgs1 mutant, active compounds read high
# Method in brief: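 Read-out: yeast growth inhibition relative to vehicle controls, following compound exposure of a strain with a defined DNA repair/cell cycle alteration.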
# [14] = NCI Yeast Anticancer Drug Screen. Data for the mlh1 rad18 strain (AID 175); settings: S. cerevisiae mlh1 rad18 strain growth inhibition, active compounds read high
# Method in brief: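 Yeast w/ defined DNA-repair lesions; compound exposure; growth vs vehicle controls → % inhibition.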
# [15] = NCI Yeast Anticancer Drug Screen. Data for the rad18 strain (AID 177); settings: S. cerevisiae rad18 mutant growth inhibition, active compounds read high
# Method in brief: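 Readout: growth inhibition vs vehicle controls. Cells: genetically altered yeast strain, DNA repair defect.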
# [16] = at 5.0 µM (retest, dose inferred, filed as 0.5)
# [17] = at 50.0 µM (retest, dose inferred, filed as 5.0)
smiles,measurement,setting,value
O=C(O)c1[nH]c(=O)c2ccccc2c1Nc1ccccc1,growth inhibition,[1]; at 1.2 µM,-2%
same,growth inhibition,[1]; at 3.7 µM,-1%
same,growth inhibition,[1]; at 11.0 µM,2%
same,growth inhibition,[1]; at 33.0 µM,4%
same,growth inhibition,[1]; at 100.0 µM,3%
same,growth inhibition,[2]; at 1.2 µM,-1%
same,growth inhibition,[2]; at 3.7 µM,-2%
same,growth inhibition,[2]; at 11.0 µM,-2%
same,growth inhibition,[2]; at 33.0 µM,-1%
same,growth inhibition,[2]; at 100.0 µM,1%
same,growth inhibition,[3]; at 1.2 µM,-3%
same,growth inhibition,[3]; at 3.7 µM,-2%
same,growth inhibition,[3]; at 11.0 µM,0%
same,growth inhibition,[3]; at 33.0 µM,-1%
same,growth inhibition,[3]; at 100.0 µM,6%
same,growth inhibition,[4]; at 1.2 µM,-3%
same,growth inhibition,[4]; at 3.7 µM,-1%
same,growth inhibition,[4]; [16],-6%
same,growth inhibition,[4]; at 11.0 µM,1%
same,growth inhibition,[4]; at 33.0 µM,4%
same,growth inhibition,[4]; [17],-11%
same,growth inhibition,[4]; at 50.0 µM,-0.85%
same,growth inhibition,[4]; at 100.0 µM,0%
same,growth inhibition,[5]; at 1.2 µM,-3%
same,growth inhibition,[5]; at 3.7 µM,-3%
same,growth inhibition,[5]; [16],-13%
same,growth inhibition,[5]; at 11.0 µM,-2%
same,growth inhibition,[5]; at 33.0 µM,1%
same,growth inhibition,[5]; [17],-24%
same,growth inhibition,[5]; at 50.0 µM,-1.2%
same,growth inhibition,[5]; at 100.0 µM,3%
same,growth inhibition,[6]; at 1.2 µM,-3%
same,growth inhibition,[6]; at 3.7 µM,-3%
same,growth inhibition,[6]; at 11.0 µM,1%
same,growth inhibition,[6]; at 33.0 µM,1%
same,growth inhibition,[6]; at 100.0 µM,2%
same,growth inhibition,[7]; [16],0%
same,growth inhibition,[7]; [17],5%
same,growth inhibition,[7]; at 50.0 µM,10.3%
same,growth inhibition,[8]; at 1.2 µM,-3%
same,growth inhibition,[8]; at 3.7 µM,1%
same,growth inhibition,[8]; at 11.0 µM,-2%
same,growth inhibition,[8]; at 33.0 µM,-1%
same,growth inhibition,[8]; at 100.0 µM,1%
same,growth inhibition,[9]; [16],-23%
same,growth inhibition,[9]; [17],41%
same,growth inhibition,[9]; at 50.0 µM,-10.4%
same,growth inhibition,[10]; at 1.2 µM,-2%
same,growth inhibition,[10]; at 3.7 µM,-2%
same,growth inhibition,[10]; [16],-4%
same,growth inhibition,[10]; at 11.0 µM,-3%
same,growth inhibition,[10]; at 33.0 µM,-3%
same,growth inhibition,[10]; [17],-11%
same,growth inhibition,[10]; at 50.0 µM,-6.6%
same,growth inhibition,[10]; at 100.0 µM,-2%
same,growth inhibition,[11]; at 1.2 µM,-3%
same,growth inhibition,[11]; at 3.7 µM,-3%
same,growth inhibition,[11]; at 11.0 µM,-2%
same,growth inhibition,[11]; at 33.0 µM,-4%
same,growth inhibition,[11]; at 100.0 µM,0%
same,growth inhibition,[12]; at 1.2 µM,-2%
same,growth inhibition,[12]; at 3.7 µM,0%
same,growth inhibition,[12]; at 11.0 µM,0%
same,growth inhibition,[12]; at 33.0 µM,1%
same,growth inhibition,[12]; at 100.0 µM,4%
same,growth inhibition,[13]; at 1.2 µM,-7%
same,growth inhibition,[13]; at 3.7 µM,-3%
same,growth inhibition,[13]; at 11.0 µM,1%
same,growth inhibition,[13]; at 33.0 µM,1%
same,growth inhibition,[13]; at 100.0 µM,2%
same,growth inhibition,[14]; [16],-14%
same,growth inhibition,[14]; [17],-8%
same,growth inhibition,[14]; at 50.0 µM,7.5%
same,growth inhibition,[15]; at 1.2 µM,-2%
same,growth inhibition,[15]; at 3.7 µM,-1%
same,growth inhibition,[15]; at 11.0 µM,0%
same,growth inhibition,[15]; at 33.0 µM,0%
same,growth inhibition,[15]; at 100.0 µM,6%
CC(=O)N1C(=O)/C(=C\C(=O)c2ccc(Cl)cc2)c2ccccc21,growth inhibition,[1]; at 1.2 µM,8%
same,growth inhibition,[1]; at 3.7 µM,34%
same,growth inhibition,[1]; at 11.0 µM,59%
same,growth inhibition,[1]; at 33.0 µM,93% (active)
same,growth inhibition,[1]; at 100.0 µM,94% (active)
same,growth inhibition,[2]; at 1.2 µM,5%
same,growth inhibition,[2]; at 3.7 µM,7%
same,growth inhibition,[2]; at 11.0 µM,31%
same,growth inhibition,[2]; at 33.0 µM,79% (active)
same,growth inhibition,[2]; at 100.0 µM,94% (active)
same,growth inhibition,[3]; at 1.2 µM,-2%
same,growth inhibition,[3]; at 3.7 µM,12%
same,growth inhibition,[3]; at 11.0 µM,22%
same,growth inhibition,[3]; at 33.0 µM,47%
same,growth inhibition,[3]; at 100.0 µM,72% (active)
same,growth inhibition,[4]; at 1.2 µM,11%
same,growth inhibition,[4]; at 3.7 µM,0%
same,growth inhibition,[4]; [16],44%
same,growth inhibition,[4]; at 11.0 µM,51%
same,growth inhibition,[4]; at 33.0 µM,90% (active)
same,growth inhibition,[4]; [17],96% (active)
same,growth inhibition,[4]; at 50.0 µM,76% (active)
same,growth inhibition,[4]; at 100.0 µM,92% (active)
same,growth inhibition,[5]; at 1.2 µM,-3%
same,growth inhibition,[5]; at 3.7 µM,-8%
same,growth inhibition,[5]; [16],45%
same,growth inhibition,[5]; at 11.0 µM,17%
same,growth inhibition,[5]; at 33.0 µM,81% (active)
same,growth inhibition,[5]; [17],98% (active)
same,growth inhibition,[5]; at 50.0 µM,87.4% (active)
same,growth inhibition,[5]; at 100.0 µM,91% (active)
same,growth inhibition,[6]; at 1.2 µM,-16%
same,growth inhibition,[6]; at 3.7 µM,-10%
same,growth inhibition,[6]; at 11.0 µM,8%
same,growth inhibition,[6]; at 33.0 µM,71% (active)
same,growth inhibition,[6]; at 100.0 µM,92% (active)
same,growth inhibition,[7]; [16],41%
same,growth inhibition,[7]; [17],96% (active)
same,growth inhibition,[7]; at 50.0 µM,86.3% (active)
same,growth inhibition,[8]; at 1.2 µM,-38%
same,growth inhibition,[8]; at 3.7 µM,-14%
same,growth inhibition,[8]; at 11.0 µM,2%
same,growth inhibition,[8]; at 33.0 µM,66%
same,growth inhibition,[8]; at 100.0 µM,90% (active)
same,growth inhibition,[9]; [16],14%
same,growth inhibition,[9]; [17],91% (active)
same,growth inhibition,[9]; at 50.0 µM,77.2% (active)
same,growth inhibition,[10]; at 1.2 µM,2%
same,growth inhibition,[10]; at 3.7 µM,-23%
same,growth inhibition,[10]; [16],13%
same,growth inhibition,[10]; at 11.0 µM,-15%
same,growth inhibition,[10]; at 33.0 µM,81% (active)
same,growth inhibition,[10]; [17],96% (active)
same,growth inhibition,[10]; at 50.0 µM,85.8% (active)
same,growth inhibition,[10]; at 100.0 µM,92% (active)
same,growth inhibition,[11]; at 1.2 µM,25%
same,growth inhibition,[11]; at 3.7 µM,52%
same,growth inhibition,[11]; at 11.0 µM,93% (active)
same,growth inhibition,[11]; at 33.0 µM,97% (active)
same,growth inhibition,[11]; at 100.0 µM,93% (active)
same,growth inhibition,[12]; at 1.2 µM,-18%
same,growth inhibition,[12]; at 3.7 µM,2%
same,growth inhibition,[12]; at 11.0 µM,31%
same,growth inhibition,[12]; at 33.0 µM,78% (active)
same,growth inhibition,[12]; at 100.0 µM,92% (active)
same,growth inhibition,[13]; at 1.2 µM,-15%
same,growth inhibition,[13]; at 3.7 µM,17%
same,growth inhibition,[13]; at 11.0 µM,49%
same,growth inhibition,[13]; at 33.0 µM,87% (active)
same,growth inhibition,[13]; at 100.0 µM,92% (active)
same,growth inhibition,[14]; [16],80% (active)
same,growth inhibition,[14]; [17],97% (active)
same,growth inhibition,[14]; at 50.0 µM,80.7% (active)
same,growth inhibition,[15]; at 1.2 µM,14%
same,growth inhibition,[15]; at 3.7 µM,32%
same,growth inhibition,[15]; at 11.0 µM,66%
same,growth inhibition,[15]; at 33.0 µM,92% (active)
same,growth inhibition,[15]; at 100.0 µM,92% (active)
